The list is not random: actives were taken first. Their share in the collection is about 7.4%.
FLuc modulator = counter-screen for miR-21 project: firefly luciferase inhibitors or activators; P08659; purified FLuc, Km substrates, luminescence inhibition; Potency, µM (doses to about 57.5 µM), actives largely listed as inhibitors; 6.9% of 360,000 active; further: nearly all actives have a fitted effect of over 55% in size
Target sequence (P08659 whole entry, looked up): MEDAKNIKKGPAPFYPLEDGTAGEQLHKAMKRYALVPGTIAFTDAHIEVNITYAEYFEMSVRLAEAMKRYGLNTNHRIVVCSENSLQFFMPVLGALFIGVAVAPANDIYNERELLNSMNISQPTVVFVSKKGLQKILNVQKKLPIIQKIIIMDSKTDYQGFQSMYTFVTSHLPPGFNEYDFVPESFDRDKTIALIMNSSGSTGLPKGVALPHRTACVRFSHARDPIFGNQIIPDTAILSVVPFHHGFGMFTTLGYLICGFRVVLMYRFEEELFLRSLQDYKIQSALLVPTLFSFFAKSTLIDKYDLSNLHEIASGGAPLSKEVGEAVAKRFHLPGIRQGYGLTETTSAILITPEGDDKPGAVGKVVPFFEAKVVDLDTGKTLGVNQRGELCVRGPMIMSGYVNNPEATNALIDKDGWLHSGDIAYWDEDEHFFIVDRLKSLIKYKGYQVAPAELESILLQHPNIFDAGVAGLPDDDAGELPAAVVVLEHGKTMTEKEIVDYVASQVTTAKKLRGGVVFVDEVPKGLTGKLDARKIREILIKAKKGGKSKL
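Biochemical qHTS of compounds, final roughly 60 µM downward over six points, against 10 nM purified firefly luciferase using Km concentrations of substrates (10 uM D-luciferin, 10 uM ATP) in Tris acetate pH 7.5 buffer; luminescence output.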
Luc counter = Kinase-Glo luciferase inhibition (counter-screen); Potency, µM (highest dose often 38.3 µM), most hits filed as inhibitors; Kinase-Glo luciferase, ATP luminescence, 8 min; 0.28% of 200,000 active; further: nearly all actives have a fitted effect of over 60% in size
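Kinase-Glo luciferase light output from ATP and luciferin was measured with 10 uM ATP, within the enzyme's linear range. Buffer: 50 mM imidazole pH 7.2, 50 mM KCl, 7 mM MgCl2, 0.01% Tween 20, 0.05% BSA; luminescence read after 8 min at ambient temperature.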
NPC1 promoter act = activates the NPC1 promoter; Huh7 NPC1 promoter luciferase reporter, 24 h; Potency, µM (series often up to 9.22 µM), most hits filed as activators; 2.4% of 320,000 active; AID 485313; further: nearly all actives have a fitted effect of over 60% in size
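Compounds in DMSO were transferred onto Huh7 NPC1-luciferase reporter cells pre-incubated 2 h; after 24 h at 37 °C, Amplite reagent was dispensed and luminescence recorded 10 min later.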
Rab9 prom act = Rab9 promoter activation. Huh7 Rab9 promoter-luciferase reporter, luminescence, 24 h. Potency, µM (highest dose often 9.22 µM), usual class: activators. 2.8% of 320,000 active. AID 485297; further: nearly all actives have a fitted effect of over 60% in size
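Steps: seed 1500 Huh7 Rab9-luc cells per well, rest 2 h at 37 °C; add compound in DMSO; incubate 24 h; add luciferase reagent, 10 min ambient; read luminescence.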
SMN2 splice up = enhancers of SMN2 splice variant expression; AID 1458; HEK293 SMN2-luciferase splicing reporter, luminescence, 30-36 h; Potency, µM (highest dose often 46.1 µM), hits mostly activators; 2.8% of 210,000 active; further: nearly all actives have a fitted effect of over 55% in size
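qHTS luciferase splicing reporter: luminescence rises when SMN2 exon 7 is included in transfected HEK293 cells. Compound exposure lasted 30-36 h at 37C, with 4.5 mM final sodium butyrate as control, followed by a ONE-Glo read.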
ELG1 genotox = induces genotoxicity in HEK293T cells with luciferase-tagged ELG1; HEK293T ELG1-luciferase reporter, luminescence, 16 h; Potency, µM (doses to about 46 µM), most hits filed as activators; 1.3% of 330,000 active; further: nearly all actives have a fitted effect of over 60% in size
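Cells (2,000/well) expressing the ELG1-luciferase fusion are dosed by pin tool and kept 16 hr at 37 °C, 5% CO2. Signal comes from ONE-Glo luciferase reagent after 30 min at room temperature.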
Numbers stand for hits. The call rests on the fitted dose curve; in most records, active means well fitted curve in the direction sought with a large enough effect; inconclusive means small, poorly fitted or top-dose-only effect, or another doubt; inactive means no such curve, though single readings can be large; an effect the other way counts as inactive or inconclusive.

For Cc1ccc(C(=O)c2cn(Cc3ccc(F)cc3)c3nc(C)ccc3c2=O)cc1 the results were FLuc modulator inactive and SMN2 splice up inactive.
Cc1ccccc1-c1nn2c(=O)cc(CN3CCN(C(=O)c4ccccc4Br)CC3)nc2s1 was read as FLuc modulator inactive.
For O=C(Cc1ccccc1)Nc1nc(-c2cccs2)cs1 the results were FLuc modulator 19µM, Luc counter inactive, NPC1 promoter act inactive, Rab9 prom act inactive, SMN2 splice up inactive and ELG1 genotox inactive.
`c1ccc(-c2ccc(-c3nccc4ccccc34)[nH]2)cc1` gave FLuc modulator 0.15µM, NPC1 promoter act inconclusive, Rab9 prom act 1µM and ELG1 genotox inconclusive.
Screening CCN(CC)c1ccc(/C=C2/C(=O)ON=C2C)cc1 returned FLuc modulator 12µM, Luc counter inactive, NPC1 promoter act inactive, Rab9 prom act inactive, SMN2 splice up inactive and ELG1 genotox inactive.
For O=C(NCc1ccco1)C1CCN(C(=O)N2CCOc3ccccc32)CC1 the results were FLuc modulator inactive.
Screening Cc1cc(C(=O)CSc2nc3ccc(Cl)cc3[nH]2)c(C)n1CC1CCCO1 (stereo not given) returned FLuc modulator inconclusive, Luc counter inactive, NPC1 promoter act inactive, Rab9 prom act inactive, SMN2 splice up inactive and ELG1 genotox inactive.
For Cn1c(=O)[nH]c(=O)c2c1nc(N1CCOCC1)n2Cc1ccccc1 the results were FLuc modulator inactive and SMN2 splice up inactive.
For Cc1ccc(CNC(=O)CSc2nc3ccsc3c(=O)n2-c2ccc(Br)cc2)cc1 the results were FLuc modulator inactive.
`COc1ccc2[nH]c(C(=O)N/N=C/c3ccc(OC)c(O)c3)cc2c1` gave FLuc modulator 5.4µM, NPC1 promoter act inactive, Rab9 prom act inactive and ELG1 genotox inactive.
CCc1ccc(C(=O)Cn2ncc(Cl)c(Cl)c2=O)cc1 was read as FLuc modulator 7.57µM, Luc counter inactive, NPC1 promoter act inactive, Rab9 prom act inactive and ELG1 genotox inactive.
Screening COc1ccc(O)c(-c2cc(-c3cccs3)[nH]n2)c1 returned FLuc modulator 21.3µM, Luc counter inactive, NPC1 promoter act inactive, Rab9 prom act inconclusive, SMN2 splice up inconclusive and ELG1 genotox inactive.
Cc1cccc(C)c1NC(=O)c1ccc2nc(CCc3ccccc3)oc2c1 was read as FLuc modulator inactive.
`COC(=O)c1ccc(N/C=C/C(=O)c2ccccc2)cc1` gave FLuc modulator 0.6µM, NPC1 promoter act inconclusive, Rab9 prom act 0.5µM and ELG1 genotox inconclusive.
`CC1(C)Cc2nc3sc4c(N(CCO)CCO)nnnc4c3cc2CO1` gave FLuc modulator inconclusive, Luc counter inactive, NPC1 promoter act inactive, Rab9 prom act inactive, SMN2 splice up inactive and ELG1 genotox inactive.
CC(C)(C)C(=O)NC(=S)Nc1ccccn1 was read as FLuc modulator inactive, Luc counter inactive, NPC1 promoter act inactive, Rab9 prom act inactive, SMN2 splice up inactive and ELG1 genotox inactive.
`O=C(Nc1ccc(NC(=O)c2cccs2)cc1)c1ccc2c(c1)OCCO2` gave FLuc modulator inactive, NPC1 promoter act inactive, Rab9 prom act inactive and ELG1 genotox inconclusive.
COc1ccccc1-c1coc2cc(O)ccc2c1=O was read as Luc counter inactive and SMN2 splice up inconclusive.
Screening N/C(=N\OC(=O)c1ccc2c(c1)OCO2)c1ccc(Cl)cc1 returned FLuc modulator 0.85µM, Luc counter inconclusive, NPC1 promoter act 2.8µM, Rab9 prom act inconclusive, SMN2 splice up inconclusive and ELG1 genotox inconclusive.
`Cc1ccc(C)c(Nc2nnc(-c3ccc(C)c(S(=O)(=O)N4CCN(C)CC4)c3)c3ccccc23)c1` gave FLuc modulator inactive and SMN2 splice up inactive.
CCCOc1ccc(CSc2n[nH]c(C)n2)cc1 was read as FLuc modulator 19µM, NPC1 promoter act 2.8µM, Rab9 prom act 2.8µM and ELG1 genotox inconclusive.
Screening c1ccc(-c2nnc(SCCC3OCCCO3)o2)cc1 returned FLuc modulator 15µM, Luc counter inactive, NPC1 promoter act 2.5µM, Rab9 prom act 2.5µM, SMN2 splice up 11µM and ELG1 genotox inconclusive.

Compound activity deposited in PubChem by National Center for Advancing Translational Sciences (NCATS).
